Screening results from PubChem BioAssay.
MCF10A rerep – A quantitative high throughput screen for small molecules that induce DNA re-replication in MCF 10a normal breast cells | MCF 10A DNA re-replication, Hoechst nuclear intensity, 48 h | Potency, µM (highest dose often 46.1 µM), without a hit: at the top dose activity, positive = re-replication, usual class: activators | 350,000 tested, 2.9% active; also: % of control where 0% means no effect; nearly all actives have a fitted effect of over 50% in size
HT1080 IDH1KD tx – qHTS for induction of synthetic lethality in tumor cells producing 2HG: qHTS for the HT-1080-IDH1KD cell line | Potency, µM (doses to about 46.1 µM), for the others: top-dose activity, negative = toxicity, most hits filed as cytotoxic | AID 686971, 2013 | HT-1080 IDH1 knockdown viability, ATP luminescence, 48 h | 360,000 tested, 2% active;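 also: 0% = DMSO wells and -100% = cell-free medium wells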
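Assay cells: HT-1080 with IDH1 knockdown, 750 per well, RPMI/5% FBS. Exposure: 48 h at 37 °C following 2 h pre-incubation. Read: CellTiter-Glo luminescence; fitted concentration-response, curve class assigned.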
HT1080-NT tox – qHTS for induction of synthetic lethality in tumor cells producing 2HG: qHTS for the HT-1080-NT fibrosarcoma cell line | Potency, µM (titrated, usually from 46.1 µM), without a hit: at the highest dose activity, negative = less viability, most hits filed as cytotoxic | 360,000 tested, 1.6% active | AID 686970, 2013 | HT-1080-NT fibrosarcoma viability, CellTiter-Glo ATP luminescence, 48 h;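 also: NT is the 2HG producing partner of a matched IDH1 knockdown line; 0% = DMSO-treated cells and -100% = media-only wells without cells; nearly all actives have a fitted effect of over 55% in size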
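A 48-hour cytotoxicity screen used HT-1080-NT cells plated 2 hours before compound delivery. ATP-based CellTiter-Glo luminescence measured viability, normalized to DMSO and no-cell controls.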
KB-V1 cytotox – qHTS assay for MDR1-selective chemotherapeutics: Primary screen using the drug-selected MDR subline cells KB-V1. AID 1347076, 2019. Potency, µM (highest dose often 46.1 µM), actives largely listed as cytotoxic. 400,000 tested, 3.4% active. KB-V1 MDR cells viability, CellTiter-Glo, 72 h; also: % is scaled to controls: 0 for no effect and ±100 for the full control effect; nearly all actives have a fitted effect of over 60% in size
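KB-V1 cells (P-gp-expressing MDR subline of KB-3-1) in phenol-red-free DMEM with 10% FBS were exposed to library compounds over a concentration series for 72 h at 37 degrees C. Viability read by CellTiter-Glo luminescence; concentration-effect curves fitted after normalization.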
SW480 rereplic – A quantitative high throughput screen for small molecules that induce DNA re-replication in SW480 colon adenocarcinoma cells. 340,000 tested, 1.8% active. SW480 DNA re-replication, Hoechst DNA content imaging, 48 h. Potency, µM (series often up to 46.1 µM), for the others: top-dose re-replication activation, usual class: activators; also: % of control where 0% means no effect; nearly all actives have a fitted effect of over 55% in size
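SW480 cells exposed to compounds for 48 hr at 37 C, 5% CO2, then Hoechst-stained 40 min. Nuclear DNA content imaged by fluorescence scanning (405 nm excitation, 500-530 nm emission); re-replication scored as increased high-intensity nuclei.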
KB-3-1 tox – qHTS assay for MDR1-selective chemotherapeutics: Primary screen using the parental adenocarcinoma cell KB-3-1. KB-3-1 viability, CellTiter-Glo ATP luminescence, 72 h. AID 1347075, 2019. 400,000 tested, 1.4% active. Potency, µM (highest dose often 46.1 µM), hits mostly cytotoxic; also: % is scaled to controls: 0 for no effect and ±100 for the full control effect; nearly all actives have a fitted effect of over 60% in size
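Cytotoxicity in the drug-sensitive parental line KB-3-1 was scored as loss of CellTiter-Glo luminescence following 72 h incubation with compound. Values come from curve fitting of normalized concentration-response data.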
Active calls of the source: *; i = inactive; ? = inconclusive; . = not tested or not shown; [ ] = dose if it differs, or a comment. Rows were chosen to be rich in hits. Some 7.9% of all compounds tested hit in one or more screens of this group. Calls follow the shape of the dose curve; as a rule, active = well fitted curve in the direction sought with a large enough effect; inconclusive = small, poorly fitted or top-dose-only effect, or another doubt; inactive = no such curve, though single readings can be large; an effect the other way counts as inactive or inconclusive. Potency is read from the fitted curve at half-maximal effect.

SMILES	MCF10A rerep	HT1080 IDH1KD tx	HT1080-NT tox	KB-V1 cytotox	SW480 rereplic	KB-3-1 tox
Cc1ccc(/C=N\Nc2nc3ccc(Cl)cc3[nH]2)o1	?	-14%	-10%	i	-3%[9.22 µM]	i
Cc1oc(-c2ccc(Cl)cc2)nc1CS(=O)CC(=O)NCCCN1CC(C)CC(C)C1 (centres undefined)	6%	?	16µM*	i	?	i
Cc1[nH]c2ccccc2c1C(=O)CN1C(=O)C(=O)N(Cc2ccco2)C1=O	0%	12%	0%	i	-5%	i
COc1ccccc1NC(=O)COC(=O)CN1C(=O)C(=O)c2ccccc21	-11%	0%	33%	i	1%	i
CC(C)S(=O)(=O)C1=NSC2=NC(=O)/C(=C\c3ccc(-c4ccccc4)o3)C(=N)N21	16µM*	0%	-3%	16µM*	?	i
Cc1ccc(Oc2cc(NC(=O)CCCn3nc([N+](=O)[O-])cc3C)cc([N+](=O)[O-])c2)cc1	-1%	-5%	-5%	5.2µM*	0%	i
Cc1ccc(C(C)C)c(OCCCN2C(=O)NC(C)(C)C2=O)c1	?	1%	-1%	15µM*	10%	i
CCC1CC(C)(C(=O)Nc2ccc(S(N)(=O)=O)cc2)OC1=O (centres undefined)	4%	12%	13%	i	-2%	i
CCCC(=O)Nc1ccc(C(=O)NCCc2ccc(F)cc2)cc1	-2%	30%	17%	15µM*	5%	i
Cc1ccc2nc(-c3ccc(NC(=S)NCC(C)(C)CN(C)C)cc3)sc2c1	18µM*	9%	0%	?	?	i
O=[N+]([O-])c1cc(CN2CCCC2)ccc1Sc1ccc(Cl)cc1	10µM*	?	-26%	?	6%	?
COc1ccc(S(=O)(=O)N2CCN(CC(O)CN3CCOCC3)CC2)cc1 (centres undefined)	9%	0%	-2%	?	-5%	i
COc1ccccc1Nc1nc(NCc2ccco2)c2ccccc2n1	23µM*	23µM*	21µM*	?	-24%	i
c1ccc(CCNc2nc(-c3ccncc3)nc3ccccc23)cc1	?	4.1µM*	?	15µM*	21µM*	?
O=[N+]([O-])c1c(NCCO)cc(N2CCCCC2)c2nonc12	-2%	-10%	-11%	i	2%	i
CC(C)(C)c1ccc(NC(=O)CON=C(N)c2ccccc2)cc1	15%	-1%	-1%	i	0.29µM*	i
O=C(Nc1ccc(F)c(Cl)c1)C1CCN(c2ncnc3c2nc2n3CCCCC2)CC1	-1%	6%	0%	?	?	i
COCCCNC(=O)c1cn(Cc2c(F)cccc2Cl)nn1	11%	2%	4%	i	0%	i
Cc1nc(N)sc1-c1csc(Nc2ncccn2)n1	?	21µM*	?	i	17%	i
O=C(NNc1nc(-c2ccccc2)cs1)c1ccccc1	?	-27%	-11%	16µM*	21%	?
COc1ccc(NC(=O)c2cccc(OC(=S)N3CCOCC3)c2)cc1	-2%	-7%	-23%	16µM*	-7%	i
CCOc1ccc(C2NC(=O)NC(C)=C2C(=O)OCc2ccccc2)cc1 (centres undefined)	21µM*	?	?	?	?	?
CCSc1nc2c(sc3ccccc32)c(=O)n1C(C)C	?	-1%	2%	i	1%	i
Cc1ccc(Cl)cc1N1CCN(CCCNC(=O)c2ccc3nc(N4CCCCC4)sc3c2)CC1	.	.	.	16µM*	.	?
Cc1ccc2nc(NCCO)nc(-c3ccccc3)c2c1	?	-14%	-3%	12µM*	?	i
SMILES	MCF10A rerep	HT1080 IDH1KD tx	HT1080-NT tox	KB-V1 cytotox	SW480 rereplic	KB-3-1 tox
O=C(C/C=N\O)Nc1ccc(Oc2ccccc2)cc1	20%	-3%	-4%	i	17%	i
CC(=O)N(C(C)=O)c1ncc2c([nH]c3ccccc32)c1C#N	-1%	7.1µM*	11µM*	6.5µM*	-1%	i
N#C/C(=C\c1ccc(N2CCOCC2)o1)c1ccccc1	18%	4.5µM*	?	?	?	i
Cc1cccc(NC(=O)C2CCN(c3ncnc4c3nc3n4CCCCC3)CC2)n1	1%	-15%	-2%	?	-16%	i
Cc1cccn2c(=O)c(/C=C(\C#N)C(=O)NC3CCS(=O)(=O)C3)c(Oc3ccccc3Cl)nc12 (centres undefined)	10%	?	?	i	-18%	i
O=c1[nH]c2cccc(Cl)c2n(CCNc2ncc(C(F)(F)F)cc2Cl)c1=O	?	?	23µM*	?	10%	?
NS(=O)(=O)c1ccc(NN=C2CCN(Cc3ccccc3)CC2)c([N+](=O)[O-])c1	-7%	-9%	1%	i	-3%	i
Cc1noc(C)c1C(=O)Nc1ccc(Cl)cc1C(F)(F)F	-4%	17%	13%	i	-4%	i
COc1cc(/C=C/[N+](=O)[O-])ccc1OCc1cccc(C(=O)O)c1	10µM*	?	?	i	?	i
COc1cc(NC(=O)CN2CCCCC2C)c(C)cc1[N+](=O)[O-] (centres undefined)	?	7%	-8%	i	-1%	i
COc1cc2cc(OC(C)=O)c3cc4c(cc3c2c(OC)c1OC)OCO4	.	22%	15%	i	.	i
CN(C)c1ccc(C(O)P(=O)(OCc2ccccc2)c2ccc(N(C)C)cc2)cc1 (centres undefined)	9%	-12%	-10%	i	17%	i
O=C(N/N=C/c1ccc(O)cc1O)c1ccc(NC(=O)C2CCCCC2)cc1	?	9.2µM*	?	i	16µM*	?
